Experimental data taken from PubChem BioAssay AID720596 (The Scripps Research Institute Molecular Screening Center, 2013).
Among all 370,000 compounds or so, about 1,600 (0.43%) were called active. The sample as a whole holds a higher share of actives than the screen did. Unmarked numbers belong to inactive results. Cut-off read from the data, not from the text of the source: active = inhibition above about 24%; inactive = the rest.

What follows are compounds tested against Major prion protein (Homo sapiens) (UniProt P04156) (assay: reduces human prion protein on the cell surface, primary screen, cell-based, TR-FRET (AID 720596; note: 0% = median of the test wells and 100% = reference compound wells)). Conditions: cell surface PrPC, TR-FRET read-out; at 13.8 µM; hits give high values.

Row | Compound | inhibition
1 | O=C(Oc1ccccc1)Oc1ccc2c(c1)oc(=O)c1ccccc12 | 31.3% (active)
2 | Cn1cnc(S(=O)(=O)N2C[C@@H](O)COC[C@@H]3O[C@H](CC(=O)NC4CCC4)CC[C@H]32)c1 | 9.27%
3 | CC(=O)N1c2ccc(S(=O)(=O)N3CCC(C(=O)NC4CCCCC4C)CC3)cc2CC1C (stereo unspecified) | 6.59%
4 | CCOC(=O)C1=CCC(c2ccc(F)cc2)N(S(=O)(=O)c2ccc(C)cc2)C1 (stereo unspecified) | 0.96%
5 | CC(=O)N1c2ccc(S(=O)(=O)N3CCCC(C(=O)NCc4ccc(Cl)cc4)C3)cc2CC1C (stereo unspecified) | 10.5%
6 | O=c1[nH]c(=O)n(Cc2ccco2)c2c1C(C(F)(F)F)(C(F)(F)F)N=C(c1ccco1)N2 | -1.08%
7 | CC(=O)Nc1ccc(S(=O)(=O)NNC(=O)CCc2ccccc2)cc1 | -0.14%
8 | Cc1ccc(NS(=O)(=O)c2cccs2)cc1S(=O)(=O)N1CCCCCC1 | 2.21%
9 | CN(O)C(=S)c1ccccc1 | 36.8% (active)
10 | OCCCNc1nccc(-c2cc(Nc3cccc(Cl)c3)ncn2)n1 | 29.2% (active)
11 | CCN1CCN(C(=O)C2CCCN(S(=O)(=O)c3ccc(OC)c(OC)c3)C2)CC1 (stereo unspecified) | -1.58%
12 | CCCCNC(=O)c1onc(CSc2cccc(OC)c2)c1C(=O)O | 0.43%
13 | CC(C)(C)NC(=O)c1cccc(NC(=O)Cc2ccc(Br)cc2)c1 | 11%
14 | Cc1ccc(N2C(=O)N3[C@@H]4c5ccccc5OC[C@@H]4[C@@H](c4ccccc4)[C@@]3(C)C2=O)cc1 | -0.71%
15 | CC(=O)N1CCCc2cc(S(=O)(=O)N3CCCC(C(=O)N4CCN(c5cccc(Cl)c5)CC4)C3)ccc21 (stereo unspecified) | 40.4% (active)
16 | CCc1ccc(Oc2coc3cc(OC(=O)c4cc5ccccc5oc4=O)ccc3c2=O)cc1 | -6.51%
17 | C[C@H]1CN([C@@H](C)CO)C(=O)c2cc(C3=CCCCC3)cnc2O[C@@H]1CN(C)C(=O)Cc1ccccc1 | -9.73%
18 | Cc1cccc(CS(=O)(=O)c2ncc(Cl)c(C(=O)Nc3ccc(F)cc3)n2)c1 | 54.3% (active)
19 | CCCCNc1c(-c2cccc(Sc3ccc(OC)cc3)c2)nc2ccccn12 | 24.6% (active)
20 | C=CCn1c(=S)[nH]c2scc(-c3ccco3)c2c1=O | 4.26%
21 | COc1ccc2c(Cl)c(-c3nnco3)sc2c1 | 24.9% (active)
22 | O=C(Nc1ccc(S(=O)(=O)N2CCOCC2)cc1)c1ccc2ncsc2c1 | 0.06%
23 | Cc1ccc(Sc2ccc(NC(=O)c3ccc(F)cc3)cc2C#N)cc1 | -3.85%

Row | Compound | inhibition
24 | O=C(Nc1ccccn1)C1CCN(S(=O)(=O)c2ccc3c(c2)OCCO3)CC1 | -7.97%
25 | O=C(c1ccco1)N1CCN(CC(=O)N(C2CCCCC2)C2CCS(=O)(=O)C2)CC1 (stereo unspecified) | 7.46%
26 | C=CCNC(=O)CSc1nc2scc(-c3ccco3)c2c(=O)n1CC=C | 25.2% (active)
27 | O=C(CCn1nnnc1CN1CCOCC1)N1CCC(c2ccccc2Cl)C1 (stereo unspecified) | 1.76%
28 | Cc1cccc(C(=O)Nc2c(-c3ccc(F)cc3)nc3ncccn23)c1 | 0.67%
29 | O=C(CN1CCCSc2ccccc21)N1CCN(S(=O)(=O)c2cccc(F)c2)CC1 | -1.47%
30 | C#CCSc1nnc(-c2sc3ccccc3c2Cl)o1 | 3.9%
31 | COc1ccc(-c2cc(C(F)(F)F)nc(S(C)(=O)=O)n2)cc1OC | 43.6% (active)
32 | CCn1c(SCC(=O)Nc2nc(C)cs2)nnc1C(C)NC(=O)c1ccccc1 (stereo unspecified) | -3.46%
33 | Cc1ccc(C)c(NC(=O)CCS(=O)(=O)c2ccccc2)c1 | 4.81%
34 | O=C(COC(=O)c1cc2c(s1)CCCC2)NCc1ccccc1Cl | 0.1%
35 | CCCCC(=O)NC(c1ccc(OC)c(OC)c1)c1ccc2cccnc2c1O (stereo unspecified) | 28.6% (active)
36 | CCCN(CCC)S(=O)(=O)c1ccc(C(=O)N2CC3CCC(CC3)C2)cc1 | 0.5%
37 | C=C(C)c1cccc(C(C)(C)NC(=O)NCCN(CC)CC)c1 | -1.16%
38 | CN1/C(=C\C=C2\N=C(c3ccc(F)cc3)OC2=O)C(C)(C)c2ccccc21 | 9.17%
39 | CC(C)C(=O)N1CCC2(CC1)Oc1ccc(F)cc1C(=O)C21CC(c2ccccc2)=NO1 (stereo unspecified) | -0.07%
40 | Nc1cc2c(cc1Br)-c1ccc(F)cc1C2=O | -0.15%
41 | CSc1ncc(C(=O)Nc2ccc(C)cc2C)c(C)n1 | -0.45%
42 | CC1=CC2=NC(=O)CC(C)(C(=O)N(CC(=O)NC(C)(C)C)Cc3ccccc3)N2C=C1 (stereo unspecified) | -11.9%
43 | Cc1cc(C(=O)NN=C/C=C/c2ccco2)n[nH]1 | -15.4%
44 | COc1ccc(-c2cc(C(F)(F)F)nc(SCCC(=O)NCc3ccco3)n2)cc1 | -0.14%
45 | Fc1ccc2[nH]c3c(N4CCSCC4)ncnc3c2c1 | 40.8% (active)
46 | CCc1cc(-c2n[nH]c(=S)n2CC(C)C)cs1 | -0.39%

Row | Compound | inhibition
47 | CC(C)c1ccc(S(=O)(=O)N2CCN(C(=O)CN3C(=O)NC(C)(c4ccccc4)C3=O)CC2)cc1 (stereo unspecified) | -0.25%
48 | COc1ncnc2c1ncn2CCCNCCN1CCOCC1 | -1.3%
49 | CCSc1nc(C)c(CCOc2cccc(C)c2)c(=O)[nH]1 | 4.37%
50 | CCCN(C(=O)CSc1nnc(N)s1)c1c(N)n(Cc2ccccc2)c(=O)[nH]c1=O | -0.1%
51 | Cc1ccc(Cl)cc1N1CCN(C(=O)c2cccc3c(=O)c(C)c(-c4ccccc4)oc23)CC1 | 3.53%
52 | CCN(CC(=O)NCc1cccs1)C(=O)/C=C/c1ccc(C)cc1 | -4.17%
53 | CC(=O)c1nc(N2C(=O)C3CC=C(C)CC3C2=O)sc1C (stereo unspecified) | 38.2% (active)
54 | O=C(NC1CCCC1)C1c2ccccc2OCC(=O)N1CC(F)(F)F (stereo unspecified) | 1.68%
55 | Cc1ccc(CSc2ccc(S(=O)(=O)N3CCCCC3)cn2)cc1 | 33.8% (active)
56 | CCc1c(N=O)c(-c2ccccc2)n(O)[n+]1[O-] | -1.69%
57 | COc1ccc(OC)c(-n2c(=S)[nH]c3cc(C(=O)N4CCCCC4)ccc3c2=O)c1 | 2.99%
58 | O=C(OCCN1C(=O)c2ccccc2C1=O)Oc1ccccc1 | -3.25%
59 | COc1cc2[nH]c(=S)n(Cc3ccc(C)o3)c(=O)c2cc1OC | -2%
60 | CCOC(=O)C1CCN(C(=O)COc2cc(C)c(Br)c(C)c2)CC1 | 0.57%
61 | COC(=O)Cc1nc2c(N)nc(N)nc2[nH]c1=O | 4.68%
62 | O=C(Nc1ccc(C2CC2(Cl)Cl)cc1)c1cccc([N+](=O)[O-])c1 (stereo unspecified) | 25.6% (active)
63 | CN(CCC(=O)Nc1cc(S(=O)(=O)N(C)C)ccc1Cl)CC(=O)Nc1ccc(F)cc1 | -6.03%
64 | CCOC(=O)[C@]12CCCC=C1N(Cc1ccc(OC)cc1)C(=O)[C@@H]2CC(=O)NCc1cccs1 | 6.08%
65 | Cc1nc(CC(=O)NNS(=O)(=O)c2ccc(F)c(Cl)c2)cs1 | -3.65%
66 | CCOC(=O)c1c(-c2ccccc2)oc2ccc(OC(=O)N(C)C)cc12 | -3.58%
67 | CCC(C)(O)C(=O)OC1C(=O)OC2CC3C(C)=CC(=O)C(O)C3(C)C3C4(O)OCC23C1C(C)C4O (stereo unspecified) | 83.1% (active)
68 | CSc1nccc(NC(=O)c2ccc(C(C)(C)C)cc2)n1 | 29.4% (active)
69 | CN(CCc1ccccc1)C(=O)c1cccc(NC(=O)Cc2ccc([N+](=O)[O-])cc2)c1 | -2.03%

Row | Compound | inhibition
70 | Cc1cccc(NC(=O)Cn2c(=O)n(Cc3ccccc3)c(=O)c3c(C)c(C)sc32)c1 | 4.63%
71 | O=C(Nc1nc2ccc(Cl)cc2s1)c1cc(-c2ccc(Cl)cc2)nc2ccccc12 | 6.81%
72 | CC(=O)c1sc2nc(SCC(=O)N3CCCCC3)[nH]c(=O)c2c1C | 34.2% (active)
73 | O=C(Cn1c(-c2cscn2)nc2ccccc21)Nc1ccc(Cl)cc1 | 16.8%
74 | CCCCn1c(SCc2ncc(-c3ccccc3)o2)nc2cc(S(N)(=O)=O)ccc21 | 2.37%
75 | Cc1c(S(=O)(=O)N2CC(C)CC(C)C2)c(=O)n(C)c(=O)n1C (stereo unspecified) | 5.95%
76 | CCOC(=O)C1CCN(C(=O)C2CCCN(S(=O)(=O)c3ccc(OC)c(Cl)c3)C2)CC1 (stereo unspecified) | -3.34%
77 | NC(=O)COc1ccc(NC(=O)c2ccccc2-c2ccccc2)cc1 | 2.41%
78 | O=C(OCC(=O)N1CCCCC1)c1ccc(OC(F)(F)F)cc1 | 8.76%
79 | COC(=O)c1ccc(CSc2ccc(S(=O)(=O)N3CCCCC3)cn2)cc1 | 0.66%
80 | Cc1sc2c(c1C)c(=O)n(-c1ccccc1)c1nncn21 | -3.5%
81 | CCCn1c(=S)[nH]c2ccc(C(F)(F)F)cc21 | 12.2%
82 | COC(=O)c1ccc2nc(-c3cccc(Br)c3)c(Cc3ccc(OC)cc3C)n2c1 | -3.29%
83 | N#Cc1ccc(OCC(=O)Nc2nc(-c3ccccn3)cs2)cc1 | 32.4% (active)
84 | Cc1nnc(SCC(=O)NCc2cccs2)[nH]c1=O | 0.4%
85 | CSc1ncccc1C(=O)NCc1ccccc1Cl | -4.63%
86 | O=C(COC(=O)c1cccc(Cl)c1Cl)NC1CCCCCC1 | 4.24%
87 | CCCCCCCCn1c2c(c(=N)c3c1CCC3)CCCC2 | 34.1% (active)
88 | Cc1cc(C)n(CCNS(=O)(=O)c2ccc(Cl)cc2)n1 | -3.39%
89 | CC(=O)N1C[C@@H](CO)[C@@H](N(C)C(=O)c2ccco2)C[C@H]1c1ccccc1 | -3.63%
90 | O=C(/C(=N\O)n1cncn1)c1ccc(Br)cc1Br | -3.03%
91 | CC(C)Cn1c(N2CCN(C(=O)/C=C/c3ccccc3)CC2)nc2ccccc21 | -10.9%
